Assay outcomes from PubChem BioAssay.
HP1b binding inh – blocks HP1-beta chromodomain binding to methylated histone tails; P83916; AlphaScreen HP1-beta / biotin-H3K9me3 peptide binding; Potency, µM (top dose mostly 114 µM), most hits filed as inhibitors; AID 540317; 390,000 tested, 0.56% active; further: nearly all actives have a fitted effect of over 70% in size
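HP1-beta protein (50 nM final) preincubated 30 min at room temperature with biotinylated H3(1-18)K9me3 peptide (50 nM) in PBS pH 7.4, 0.01% Tween-20, then compound added for 30 min. AlphaScreen streptavidin donor/nickel chelate acceptor beads (10 ug/mL final), 30 min dark, luminescence read.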
BAZ2B block – BAZ2B (human) inhibition | AlphaScreen BAZ2B-H3K14Ac peptide displacement | 360,000 tested, 4.4% active | Potency, µM (doses to about 114 µM), most hits filed as inhibitors | AID 504333 | Q9UIF8; further: nearly all actives have a fitted effect of over 60% in size
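In this displacement format the biotinylated H3(5-23) peptide acetylated at Lys14 serves as ligand at 50 nM, with BAZ2B at 50 nM in PBS pH 7.4 containing 0.01% Tween-20. Donor and acceptor beads are 10 ug/mL final.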
PLK1 PBD block – inhibitors of human PLK1 polo-box domain binding; Potency, µM, hits mostly inhibitors; Plk1 PBD binding of FITC phosphopeptide, fluorescence polarization; 360,000 tested, 2.8% active; P53350; further: series mostly up to about 57 µM; nearly all actives have a fitted effect of over 65% in size
Sfp inh – blocks B. subtilis Sfp PPTase activity; Biochemical Sfp PPTase activity, qHTS; 310,000 tested, 3.5% active; AID 1490; Potency, µM, hits mostly inhibitors; Q9F4F7;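 further: the enzyme is Sfp with the accession as filed and its product quenches rhodamine fluorescence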
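Fluorescence-quenching assay with 15 nM Sfp, 5 uM rhodamine-CoA and 12.5 uM BHQ-2-labelled ybbR peptide in pH 7.6 Hepes/MgCl2 buffer. Enzyme was pre-incubated with compound for 15 min at room temperature. Rate was taken from the 30-min fluorescence change (525/598 nm).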
JMJD2A Tudor inh – inhibitors of human JMJD2A Tudor domain | O75164 | AlphaScreen JMJD2A-Tudor / H3K4me3 peptide binding | Potency, µM (top dose mostly 114 µM), usual class: inhibitors | 390,000 tested, 4.4% active; further: nearly all actives have a fitted effect of over 50% in size
G9a block – G9a (human) methyltransferase inhibition. 350,000 tested, 8.8% active. Q96KQ7. G9a H3K9 monomethylation, AlphaScreen, 2 h. Potency, µM (highest dose often 102 µM), hits mostly inhibitors; further: nearly all actives have a fitted effect of over 75% in size
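AlphaScreen read-out: biotin-H3K9 peptide (500 nM) methylation by 20 nM enzyme with 20 uM SAM, 2 h at room temperature after 15 min compound preincubation; anti-monomethyl H3K9 antibody plus donor/acceptor beads, 10 min dark.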
Of the large screens only hits and unclear results are named; the others gave an inactive call. This is a sample that favours compounds with a hit; in the whole collection about 12% have one here. The call rests on the fitted dose curve; in most records, active means well fitted curve in the direction sought with a large enough effect; inconclusive means small, poorly fitted or top-dose-only effect, or another doubt; inactive means no such curve, though single readings can be large; an effect the other way counts as inactive or inconclusive.

CCOC(=O)c1c(C)n(-c2ccccc2)c2ccc(OC(=O)c3ccccc3NC(=O)C(C)(C)C)cc12	none (no result: PLK1 PBD block, Sfp inh)
Cc1nnc(-c2cccc(Br)c2)c2cn(-c3ccccc3Cl)nc12	Sfp inh 56µM
Cc1ccc(NCc2nnc(SCC(=O)NCc3ccco3)n2CC2CCCO2)cc1Cl (stereo not drawn)	PLK1 PBD block inconclusive, JMJD2A Tudor inh 79.4µM, G9a block inconclusive
Cc1ccc(Nc2nnc(SCC(=O)Nc3ncc(S(=O)(=O)c4ccc([N+](=O)[O-])cc4)s3)s2)cc1	none
Cc1ccc(NC2=NCC(=O)N2Cc2cccs2)cc1C	BAZ2B block 79µM, PLK1 PBD block inconclusive
Cc1ccc(C)c(NC(=O)C(=O)NCC(c2cccnc2)N2CCN(c3ccc(F)cc3)CC2)c1 (stereo not drawn)	G9a block inconclusive (no result: PLK1 PBD block, Sfp inh)
O=C(c1ccco1)N1CCC2(CCN(Cc3cc(C(F)(F)F)cc(C(F)(F)F)c3)CC2)CC1	none (no result: HP1b binding inh, BAZ2B block, PLK1 PBD block, JMJD2A Tudor inh)
C=CCN1C(=O)CN=C1Nc1cccc(C)c1	BAZ2B block inconclusive, G9a block 35µM
O=Cc1ccc(-n2cc(C=O)c3ccccc32)cc1	none
CN(C)C=Nc1nc2ccccc2nc1N1CCCC1	G9a block 45µM
O=[N+]([O-])c1ccc(N/N=C2/CCCCC2c2ccccn2)cc1 (stereo not drawn)	BAZ2B block inconclusive, JMJD2A Tudor inh 16µM, G9a block 32µM
O=C(CN1CCN(c2nc(-c3ccc(F)cc3)cs2)CC1)Nc1ccc2c(c1)OCO2	BAZ2B block inconclusive, G9a block 45µM
CCNc1nnc(SCC(=O)NC2CCCCCC2)s1	G9a block 3.5µM (no result: Sfp inh)
COc1cc(C(=O)Nc2ccc(S(=O)(=O)N(C)c3ccccc3)cc2)cc(OC)c1OC	none
CCC(C)NC(=O)Cn1c(=O)n(CCCCCC(=O)NCc2ccccc2Cl)c(=O)c2sccc21 (stereo not drawn)	none (no result: PLK1 PBD block, Sfp inh)
COC(=O)CN1C(=O)[C@H]2[C@@H](c3ccc(C)o3)N3C(=O)CN(CC4CC4)C(=O)[C@@]3(C)[C@H]2C1=O	Sfp inh inconclusive, G9a block 50µM
Cc1cc(C)nc(NS(=O)(=O)c2ccc(NS(=O)(=O)c3ccccc3)cc2)n1	BAZ2B block inconclusive
O=C(Nc1nc(-c2cccs2)cs1)c1ccco1	PLK1 PBD block inconclusive, G9a block inconclusive
CCOC(=O)c1ccc2c(c1)C1C=CCC1C(C(=O)O)N2 (stereo not drawn)	BAZ2B block 6.3µM, Sfp inh inconclusive, G9a block 3.2µM (no result: HP1b binding inh, PLK1 PBD block, JMJD2A Tudor inh)
COc1cc(Br)cc(/C=N/NC(=O)Cc2ccccc2)c1O	none (no result: BAZ2B block, Sfp inh, G9a block)
CC(C)C(=O)Nc1ccccc1-c1nc2ccccc2[nH]c1=O	G9a block inconclusive
Cc1ccc2cccc(NC(=O)c3ccc(-c4ccc(Cl)cc4Cl)o3)c2n1	none (no result: PLK1 PBD block, Sfp inh)
C#CCOCCOCCOCCNc1nc(N2CCN(C(=O)[C@H](CCC(=O)O)n3cc(C(N)Cc4ccc(O)cc4)nn3)CC2)nc(N2CCN(C(=O)[C@H](Cc3cc4ccccc4[nH]3)n3cc(C(N)CC(C)C)nn3)CC2)n1 (stereo partly drawn)	BAZ2B block 79µM (no result: HP1b binding inh, PLK1 PBD block, JMJD2A Tudor inh)
CCOc1ccc(S(=O)(=O)NCc2ccccn2)cc1NC(=O)c1ccccc1	JMJD2A Tudor inh 7.9µM (no result: Sfp inh)
NS(=O)(=O)c1ccc(N/C=C\C(=O)c2ccc3ccccc3c2)cc1	BAZ2B block inconclusive, G9a block 8.9µM
O=C(CCC1CCN(C(=O)c2ccccc2Cl)CC1)NCc1ccc(F)cc1	none
CN(Cc1cccs1)c1ncnc2ccc(-c3ccc4cnn(C)c4c3)cc12	none (no result: HP1b binding inh, BAZ2B block, PLK1 PBD block, Sfp inh, G9a block)
COC(=O)c1nnn(CC(=O)Nc2cc(F)ccc2F)c1C(=O)OC	none (no result: PLK1 PBD block, Sfp inh)
COc1cc(OC)c2c(c1C(CCN1CCCC1)c1ccc(N(C)C)cc1)OC(=O)CC2c1ccc(N(C)C)cc1 (stereo not drawn)	HP1b binding inh inconclusive, JMJD2A Tudor inh 16µM (no result: BAZ2B block, PLK1 PBD block, G9a block)
Cc1cc(-c2csc(NC(=O)c3ccccc3C(F)(F)F)n2)c(C)n1Cc1ccccc1	G9a block 45µM
CCc1ccc(OCC(=O)N(Cc2ccc(C)o2)C2CCS(=O)(=O)C2)cc1 (stereo not drawn)	JMJD2A Tudor inh 56µM (no result: PLK1 PBD block, Sfp inh)
FC(F)(F)c1ccccc1-n1c(-c2ccco2)n[nH]c1=S	G9a block 16µM
COc1ccc(N2CC(C(=O)Nc3nnc(SCC(=O)NC4CCCC4)s3)CC2=O)cc1 (stereo not drawn)	PLK1 PBD block inconclusive, Sfp inh inconclusive, JMJD2A Tudor inh inconclusive, G9a block 32µM
O=c1cc(-c2ccccc2O)oc2c(O)c(O)ccc12	Sfp inh 3.98µM (no result: HP1b binding inh, BAZ2B block, PLK1 PBD block, JMJD2A Tudor inh, G9a block)
COc1cccc(N2C(=O)c3ccccc3C2=O)n1	none (no result: HP1b binding inh, BAZ2B block, PLK1 PBD block, Sfp inh, G9a block)
CCCCN1C(=O)c2ccccc2C1C(=O)NC1CCCC1 (stereo not drawn)	none
CCOc1ccc(CCNCc2c(C(=O)O)n(Cc3ccc(C)cc3)c3cc(OC)ccc23)cc1	G9a block inconclusive (no result: PLK1 PBD block, Sfp inh)
S=C(NCCCc1cnc[nH]1)NCCCN(Cc1ccc(Cl)cc1)c1ncc(Br)cn1	HP1b binding inh inconclusive, JMJD2A Tudor inh 50µM (no result: BAZ2B block, PLK1 PBD block, Sfp inh, G9a block)
C=CCn1c(N)c(C(=O)NCc2ccco2)sc1=S	HP1b binding inh inconclusive, BAZ2B block inconclusive
CCNc1nc(Cl)nc(-c2cn(-c3ccccc3)c3ccccc23)n1	Sfp inh inconclusive, G9a block 71µM
CCCC1Nc2ccc(C(=O)O)cc2C2C=CCC12 (stereo not drawn)	BAZ2B block 45µM, PLK1 PBD block inconclusive, Sfp inh inconclusive, JMJD2A Tudor inh 56µM, G9a block inconclusive
CCSc1nnc(CCNC(=O)OC(C)(C)C)o1	none
COc1ccc(C(=O)c2no[n+]([O-])c2C(=O)c2ccc(OC)cc2)cc1	PLK1 PBD block inconclusive, JMJD2A Tudor inh inconclusive, G9a block 8.9µM
CCNc1nc(-c2ccc(OC(F)F)cc2)c(C)s1	Sfp inh inconclusive, G9a block 40µM
CC(C)[C@@H]1NC(=O)[C@@H](Cc2ccccc2)NC(=O)[C@H](CC(=O)O)NC(=O)CNC(=O)[C@H](CCCN=C(N)N)NC1=O	none (no result: HP1b binding inh, BAZ2B block, PLK1 PBD block, JMJD2A Tudor inh, G9a block)
N#C/C(=N\Nc1ccc([N+](=O)[O-])cc1)C(N)=S	HP1b binding inh 35µM, BAZ2B block 14µM, Sfp inh 45µM, JMJD2A Tudor inh 28µM (no result: G9a block)
N#CCCCS(=O)(=O)c1nnnn1-c1ccc(Br)cc1	none (no result: HP1b binding inh, BAZ2B block, PLK1 PBD block, JMJD2A Tudor inh, G9a block)
O=[N+]([O-])c1ccc(CSc2ccccn2)cc1	none
CCOC(=O)C1CCCN(C(=O)CCS(=O)(=O)c2cc3c(cc2Cl)NC(=O)CO3)C1 (stereo not drawn)	none (no result: PLK1 PBD block, Sfp inh)
CC1(C)OC(=O)C2(Cc3ccc(Cl)cc3N3CCCC32)C(=O)O1 (stereo not drawn)	none (no result: BAZ2B block, PLK1 PBD block, Sfp inh, G9a block)
